Experimental findings from PubChem BioAssay (EPA / NIEHS) are described below.

Activity calls are given as the source filed them. Rule for the calls: active = hit-call score of the fitted dose curve at least 0.9, where 1 is the maximum; inactive = score below 0.9.

As a reminder, the AC50 is the concentration at which the activity in the assay is half-maximal.

Read-out in assay [1]: C-C motif chemokine 2 (Homo sapiens) (UniProt P13500)
The assay can be described thus: BSK_KF3CT_MCP1: BioMAP Diversity Plus: KF3CT Assay for Monocyte Chemoattractant Protein 1 (MCP1/CCL2) Biomarker Activity (AID 2283073). To be noted: primary human keratinocytes with fibroblasts; actives raise or lower the signal. The procedure, abridged: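 Human keratinocyte–foreskin fibroblast co-culture; MCP-1 measured by ELISA 24 h after dosing. Bidirectional fit vs DMSO; cytotoxicity tracked by SRB total protein in parallel cultures.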

Read-out in assay [2]: Matrix Metallopeptidase 9 (MMP9), MMP9 (gene 4318)
The assay can be described thus: BSK_KF3CT_MMP9: BioMAP Diversity Plus: KF3CT Assay for Matrix Metallopeptidase 9 (MMP9) Biomarker Activity (AID 2283074).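 For AC50: MMP9 protein level quantified by ELISA in the co-culture.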 The conditions noted are these: primary human keratinocytes with fibroblasts; actives raise or lower the signal. In outline:
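Human keratinocyte/foreskin fibroblast co-culture; compound added; 24 h; MMP-9 by ELISA; bidirectional fit vs DMSO baseline.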

Read-out in assay [3]: urokinase plasminogen activator (uPA), PLAU (gene 5328)
The assay can be described thus: BSK_KF3CT_uPA: BioMAP Diversity Plus: KF3CT Assay for urokinase plasminogen activator (uPA) Biomarker Activity (AID 2283075). The conditions noted are these: primary human keratinocytes with fibroblasts; actives raise or lower the signal. The procedure, abridged: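 ELISA readout of uPA, analyzed for signal gain or loss relative to DMSO, from a human primary keratinocyte–foreskin fibroblast co-culture measured 24 h after chemical treatment.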

Read-out in assay [4]: CD40, CD40 (gene 958)
The assay can be described thus: BSK_LPS_CD40: BioMAP Diversity Plus: LPS Assay for CD40 Biomarker Activity (AID 2283076). To be noted: primary human HUVEC with PBMC; actives raise or lower the signal. The procedure, abridged: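 HUVEC plus PBMC co-culture stimulated with LPS; CD40 quantified by ELISA 24 h after compound dosing. Fitting was bidirectional relative to DMSO. SRB staining of parallel cultures flagged overt cytotoxicity.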

Read-out in assay [5]: E-selectin (Homo sapiens) (UniProt P16581)
Description: BSK_LPS_Eselectin: BioMAP Diversity Plus: LPS Assay for Eselectin Biomarker Activity (AID 2283077). To be noted: primary human HUVEC with PBMC; actives raise or lower the signal. The procedure, abridged: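 Human umbilical vein endothelial cells co-cultured with PBMC under LPS stimulation; cell-surface E-selectin measured by ELISA 24 h after dosing. Change in either direction versus DMSO, with SRB total-protein staining in parallel cultures for cytotoxicity.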

Read-out in assay [6]: Interleukin-8 (IL8), CXCL8 (gene 3576)
Description: BSK_LPS_IL8: BioMAP Diversity Plus: LPS Assay for Interleukin-8 (IL8) Biomarker Activity (AID 2283078). To be noted: primary human HUVEC with PBMC; actives raise or lower the signal. The procedure, abridged:
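Human umbilical vein endothelial cells co-cultured with PBMC, LPS-stimulated, exposed to compound for 24 h. IL-8 quantified by ELISA; fitted in both directions against DMSO, with SRB total-protein staining of parallel cultures for cytotoxicity.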

Assay [7] in a line: BSK_LPS_SRB: Viability Assessment in the BioMAP Diversity Plus: LPS Assay (AID 2283079).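 Note: total protein by sulforhodamine B absorbance as a cytotoxicity measure; measured one day after compound addition; fitted in both directions against DMSO so loss or gain of signal counts.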 The conditions noted are these: primary human HUVEC with PBMC. In outline:
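Co-culture of human umbilical vein endothelial cells and PBMC, read 24 h after dosing. Total protein by 0.1% SRB staining after 10% TCA fixation, absorbance at 560 nm; bidirectional fit against DMSO.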

Read-out in assay [8]: Interleukin-1 alpha (IL1a), IL1A (gene 3552)
Description: BSK_LPS_IL1a: BioMAP Diversity Plus: LPS Assay for Interleukin-1 alpha (IL1a) Biomarker Activity (AID 2283080). The conditions noted are these: primary human HUVEC with PBMC; actives raise or lower the signal. The procedure, abridged:
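Human umbilical vein endothelial cells co-cultured with PBMC and stimulated with LPS; IL-1a measured by ELISA 24 h after dosing. Bidirectional fitting against DMSO; cytotoxicity checked by SRB staining in parallel cultures.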

Read-out in assay [9]: Monocyte Chemoattractant Protein-1 (MCP1), CCL2 (gene 6347)
The assay can be described thus: BSK_LPS_MCP1: BioMAP Diversity Plus: LPS Assay for Monocyte Chemoattractant Protein-1 (MCP1) Biomarker Activity (AID 2283081).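 For AC50: secreted MCP-1 protein quantified by ELISA in culture supernatant.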 The conditions noted are these: primary human HUVEC with PBMC; actives raise or lower the signal. In outline:
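Human umbilical vein endothelial cells co-cultured with PBMC, LPS-stimulated; secreted MCP-1 measured by ELISA 24 h after compound addition. Bidirectional curve fitting against DMSO baseline; SRB total-protein staining in parallel cultures for cytotoxicity.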

A short description of assay [10]: BSK_LPS_PGE2: BioMAP Diversity Plus: LPS Assay for Prostaglandin E2 (PGE2) Biomarker Activity (AID 2283082). The conditions noted are these: primary human HUVEC with PBMC; actives raise or lower the signal. The procedure, abridged:
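Endpoint derived from bidirectional curve fitting versus DMSO of ELISA-measured PGE2 in LPS-stimulated human primary vascular co-culture (HUVEC with PBMC) harvested at 24 h.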

Read-out in assay [11]: Macrophage colony-stimulating factor (MCSF), CSF1 (gene 1435)
Description: BSK_LPS_MCSF: BioMAP Diversity Plus: LPS Assay for Macrophage colony-stimulating factor (MCSF) Biomarker Activity (AID 2283083). To be noted: primary human HUVEC with PBMC; actives raise or lower the signal. The procedure, abridged:
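HUVEC–PBMC co-culture, M-CSF measured by ELISA 24 h after chemical dosing. Fitted in both directions relative to DMSO as negative control; overt cytotoxicity assessed by SRB total-protein staining in parallel cultures.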

Read-out in assay [12]: Tissue Factor, F3 (gene 2152)
Description: BSK_LPS_TissueFactor: BioMAP Diversity Plus: LPS Assay for Tissue Factor Biomarker Activity (AID 2283084). To be noted: primary human HUVEC with PBMC; actives raise or lower the signal. The procedure, abridged:
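Human umbilical vein endothelial cells co-cultured with PBMC were dosed with compound. Cell-surface CD142 was measured by ELISA 24 h later. Activity was fitted bidirectionally against DMSO, with SRB total-protein staining in parallel cultures for cytotoxicity.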

Read-out in assay [13]: Tumor necrosis factor (Homo sapiens) (UniProt P01375)
The assay can be described thus: BSK_LPS_TNFa: BioMAP Diversity Plus: LPS Assay for Tumour Necrosis Factor alpha (TNFa) Biomarker Activity (AID 2283085). To be noted: primary human HUVEC with PBMC; actives raise or lower the signal. The procedure, abridged: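 Primary human vascular co-culture of HUVEC and PBMC; TNFa ELISA 24 h after treatment, analysed as increase or decrease relative to DMSO control.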

Read-out in assay [14]: Vascular cell adhesion molecule 1 (VCAM1), VCAM1 (gene 7412)
Description: BSK_LPS_VCAM1: BioMAP Diversity Plus: LPS Assay for Vascular cell adhesion molecule 1 (VCAM1) Biomarker Activity (AID 2283086). To be noted: primary human HUVEC with PBMC; actives raise or lower the signal. The procedure, abridged: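 Primary human vascular co-culture (umbilical vein endothelium plus PBMC) stimulated with LPS received chemical; 24 h later VCAM-1 was read by ELISA. Overt cytotoxicity was assessed by sulforhodamine B staining of parallel cultures at the same time point.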

Read-out in assay [15]: CD38, CD38 (gene 952)
The assay can be described thus: BSK_SAg_CD38: BioMAP Diversity Plus: SAg Assay for CD38 Biomarker Activity (AID 2283087). The conditions noted are these: primary human HUVEC with PBMC; actives raise or lower the signal. The procedure, abridged: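 Fluorescence ELISA of cell-surface CD38 served as the read-out, with either increase or decrease fitted against DMSO controls. Cells were a human umbilical vein endothelium plus PBMC co-culture under SEB/TSST-1 stimulation, measured 24 h after dosing.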

Read-out in assay [16]: CD40, CD40 (gene 958)
The assay can be described thus: BSK_SAg_CD40: BioMAP Diversity Plus: SAg Assay for CD40 Biomarker Activity (AID 2283088). The conditions noted are these: primary human HUVEC with PBMC; actives raise or lower the signal. In outline:
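HUVEC plus PBMC co-culture, superantigen-activated, with CD40 read by ELISA 24 h after dosing. Curves fitted in both directions against DMSO. Overt cytotoxicity checked by parallel SRB total-protein staining.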

Read-out in assay [17]: CD69, CD69 (gene 969)
The assay can be described thus: BSK_SAg_CD69: BioMAP Diversity Plus: SAg Assay for CD69 Biomarker Activity (AID 2283089).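 For AC50: cell surface CD69 protein quantified by ELISA with fluorescence detection.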 The conditions noted are these: primary human HUVEC with PBMC; actives raise or lower the signal. In outline:
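Endothelial/PBMC co-culture; chemical added; 24 h incubation; CD69 ELISA with fluorescence detection; bidirectional fit vs DMSO.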

Read-out in assay [18]: Monocyte Chemoattractant Protein-1 (MCP1), CCL2 (gene 6347)
Description: BSK_SAg_MCP1: BioMAP Diversity Plus: SAg Assay for Monocyte Chemoattractant Protein-1 (MCP1) Biomarker Activity (AID 2283090). To be noted: primary human HUVEC with PBMC; actives raise or lower the signal. In outline:
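MCP-1 levels in the endothelial–PBMC SAg co-culture were quantified by ELISA at 24 h post-dosing; both increases and decreases versus DMSO scored. Cytotoxicity monitored by SRB total protein in parallel cultures.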

Read-out in assay [19]: Monokine induced gamma interferon (MIG), CXCL9 (gene 4283)
The assay can be described thus: BSK_SAg_MIG: BioMAP Diversity Plus: SAg Assay for Monokine induced gamma interferon (MIG) Biomarker Activity (AID 2283092). To be noted: primary human HUVEC with PBMC; actives raise or lower the signal. The procedure, abridged: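 Measures CXCL9 protein by ELISA in a human vascular primary-cell co-culture (umbilical vein endothelium with PBMC) 24 h after chemical addition. Activity is scored up or down from the DMSO control.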

E-selectin (Homo sapiens), sequence (P16581 whole entry, looked up): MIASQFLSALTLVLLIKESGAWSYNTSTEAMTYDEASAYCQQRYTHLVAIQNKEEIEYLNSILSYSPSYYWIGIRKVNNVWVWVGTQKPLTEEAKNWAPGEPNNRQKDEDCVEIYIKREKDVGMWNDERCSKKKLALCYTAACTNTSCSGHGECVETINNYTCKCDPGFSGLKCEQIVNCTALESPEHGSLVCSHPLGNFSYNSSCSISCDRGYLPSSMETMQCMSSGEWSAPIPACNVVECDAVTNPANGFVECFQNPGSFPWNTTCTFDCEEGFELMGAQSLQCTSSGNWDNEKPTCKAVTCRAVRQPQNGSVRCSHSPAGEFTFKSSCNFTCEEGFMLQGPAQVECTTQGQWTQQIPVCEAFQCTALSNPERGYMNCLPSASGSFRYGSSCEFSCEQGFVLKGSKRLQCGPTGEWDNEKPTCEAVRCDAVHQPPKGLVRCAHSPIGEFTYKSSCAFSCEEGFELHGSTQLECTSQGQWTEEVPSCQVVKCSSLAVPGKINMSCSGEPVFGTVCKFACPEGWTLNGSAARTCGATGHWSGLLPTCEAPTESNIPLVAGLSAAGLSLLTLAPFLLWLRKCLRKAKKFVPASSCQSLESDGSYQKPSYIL
Tumor necrosis factor (Homo sapiens), sequence (P01375 whole entry, looked up): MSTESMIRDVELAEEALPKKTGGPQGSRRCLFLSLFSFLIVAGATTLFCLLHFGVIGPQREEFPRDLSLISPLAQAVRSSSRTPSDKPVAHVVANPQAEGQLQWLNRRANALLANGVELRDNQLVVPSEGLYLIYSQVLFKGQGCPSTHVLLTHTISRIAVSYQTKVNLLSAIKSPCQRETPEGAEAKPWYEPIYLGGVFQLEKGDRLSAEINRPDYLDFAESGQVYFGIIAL

For `CC12CC1(C)C(=O)N(c1cc(Cl)cc(Cl)c1)C2=O` (configuration not stated), the result in assay [1], in [2], in [3], in assay [4], in [5] and in [6] was inactive. For the same molecule, the result in assay [7], in assay [8], in assay [9], in [10], in assay [11] and in assay [12] was inactive. Further, the outcome in [13], in assay [14], in assay [15], in [16], in assay [17] and in assay [18] was inactive. Besides, the outcome in assay [19] was inactive.
For the molecule `CCOP(=S)(OCC)Oc1ccc(S(C)=O)cc1` (configuration not stated), the outcome in [1], in assay [2], in [3], in assay [4], in [5] and in assay [6] was inactive. The outcome in assay [7], in assay [8], in assay [9], in assay [10], in [11] and in assay [12] was inactive. In addition, the outcome in [13], in [14], in [15], in assay [16], in [17] and in [18] was inactive. The result in assay [19] was inactive.
For `CCN1CCC2(CC1)COc1cc3c(cc12)N(C(=O)c1ccc(-c2ccc(-c4nnc(C)o4)cc2C)cc1)CC3`, the AC50 in assay [1] is 27 µM (active); in assay [2] it was 14.3 µM (active); in assay [3], 29.9 µM (active); in [4], 9.75 µM (active); in assay [5] it was 29.3 µM (active); in [6] it was 14.1 µM (active). Besides, the AC50 in [7] is 14.7 µM (active); in [8], 9.03 µM (active); in assay [9], 16.8 µM (active); in [11] it was 16.7 µM (active); in assay [12], 18.7 µM (active); in assay [13], 14.3 µM (active). The AC50 in [14] was 22.6 µM (active); in assay [15], 12.8 µM (active); in assay [16], 18.7 µM (active); in assay [17] it was 12 µM (active); in assay [18] it was 12.6 µM (active); in [19], 30.8 µM (active). In addition, the outcome in assay [10] was inactive.
